The values that follow come from the supplement of paper PMC10849652.

Holding throughout (test): log2 fold change, soluble protein after heating vs DMSO (PISA); higher = thermal stabilisation; K562 cells, 10 uM, 30 min; active = over 0.2 and 3.5 SD of the protein, either way, in both replicates (recomputed)
Compound in assay [1]: COC1=CC=C(C=C1)CN2C=CC3=C2C=C(C=C3)C(=O)NO
The gist of the method: (§1)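 K562 cells at 2×10^6 cells/mL were treated with 10 μM compound for 30 min. Aliquots were heated for 3 min across 48°C-58°C, pooled, and extracted in PBS with 0.5% NP-40 at 4°C; soluble protein was the supernatant after 21,000xg for 90 min. Soluble protein was quantified by TMTpro 16plex LC-MS/MS with channel sums equalised, and reported as log2 fold change in thermal stability against DMSO controls, with values from duplicates.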

Compound in the next assay: CON(C)C(=O)N1N=C(c2cc(F)ccc2F)S[C@@]1(CCCN)c1ccccc1 [filanesib]
The gist of the method:
as §1

Compound in a further assay: CO[C@H]1C[C@@H]2CC[C@@H](C)[C@@](O)(O2)C(=O)C(=O)N2CCCC[C@H]2C(=O)O[C@H]([C@H](C)C[C@@H]2CC[C@H](n3cnnn3)[C@H](OC)C2)CC(=O)[C@H](C)/C=C(\C)[C@@H](O)[C@@H](OC)C(=O)[C@H](C)C[C@H](C)/C=C/C=C/C=C/1C [zotarolimus]
Put shortly:
as §1

Compound in another assay: COc1cc(C(=O)O)ccc1NC(=O)[C@@H]1N[C@@H](CC(C)(C)C)[C@](C#N)(c2ccc(Cl)cc2F)[C@H]1c1cccc(Cl)c1F [idasanutlin]
The gist of the method: as §1

Compound in another assay: COc1cc(Nc2ncc3c(n2)-c2ccc(Cl)cc2C(c2c(F)cccc2OC)=NC3)ccc1C(=O)O [alisertib]
The gist of the method:
as §1

Compound in assay [2]: COc1cc2nc(-c3cc(F)ccc3O)nc(N[C@@H]3CNC[C@H]3C(C)(C)O)c2cc1OC
The gist of the method: as §1

Compound in the next assay: COc1cc2ncnc(Nc3ccc(F)c(Cl)c3)c2cc1OCCCN1CCOCC1 [gefitinib]
Put shortly: as §1

Compound in assay [3]: COc1cccc2cc(-c3nc([C@H]4CC[C@H](C(=O)O)CC4)n4ncnc(N)c34)[nH]c12
Put shortly: as §1

Compound in another assay: CS(=O)(=O)CCNCc1ccc(-c2ccc3ncnc(Nc4ccc(OCc5cccc(F)c5)c(Cl)c4)c3c2)o1 [lapatinib]
Put shortly:
as §1

Compound in a further assay: CS(=O)(=O)N1CCN(Cc2cc3nc(-c4cccc5[nH]ncc45)nc(N4CCOCC4)c3s2)CC1 [pictilisib]
Put shortly:
as §1

About 7,900 targets were measured; listed, in parts, are those with a hit and a random draw of the rest. About 0.6% of all pairs of compound and target were hits. Values without a mark were called inactive.

UniProt P15559, sequence (P15559 whole entry, looked up): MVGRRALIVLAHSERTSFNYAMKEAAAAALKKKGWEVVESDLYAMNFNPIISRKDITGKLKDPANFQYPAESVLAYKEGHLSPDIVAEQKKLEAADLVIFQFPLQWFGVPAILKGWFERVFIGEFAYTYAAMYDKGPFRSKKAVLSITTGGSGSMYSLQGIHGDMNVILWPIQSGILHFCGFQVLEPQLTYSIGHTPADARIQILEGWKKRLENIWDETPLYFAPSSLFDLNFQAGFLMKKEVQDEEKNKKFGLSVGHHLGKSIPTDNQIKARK
UniProt Q13153, sequence (Q13153 whole entry, looked up): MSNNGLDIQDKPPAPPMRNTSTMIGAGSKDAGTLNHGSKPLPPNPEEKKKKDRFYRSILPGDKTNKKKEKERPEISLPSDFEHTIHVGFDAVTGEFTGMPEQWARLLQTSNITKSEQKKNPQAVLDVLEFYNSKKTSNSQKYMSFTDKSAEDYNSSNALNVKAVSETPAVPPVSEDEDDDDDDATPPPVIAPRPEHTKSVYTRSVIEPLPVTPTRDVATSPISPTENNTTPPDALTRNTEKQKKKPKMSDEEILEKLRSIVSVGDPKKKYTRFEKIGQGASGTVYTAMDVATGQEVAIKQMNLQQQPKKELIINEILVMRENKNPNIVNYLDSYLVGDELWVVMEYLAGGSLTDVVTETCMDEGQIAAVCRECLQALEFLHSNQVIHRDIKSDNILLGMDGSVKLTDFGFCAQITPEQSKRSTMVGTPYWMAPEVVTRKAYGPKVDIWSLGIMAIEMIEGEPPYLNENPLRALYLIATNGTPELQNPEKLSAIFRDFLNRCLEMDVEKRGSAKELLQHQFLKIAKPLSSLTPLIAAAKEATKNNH
UniProt Q9Y2A7, sequence (Q9Y2A7 whole entry, looked up): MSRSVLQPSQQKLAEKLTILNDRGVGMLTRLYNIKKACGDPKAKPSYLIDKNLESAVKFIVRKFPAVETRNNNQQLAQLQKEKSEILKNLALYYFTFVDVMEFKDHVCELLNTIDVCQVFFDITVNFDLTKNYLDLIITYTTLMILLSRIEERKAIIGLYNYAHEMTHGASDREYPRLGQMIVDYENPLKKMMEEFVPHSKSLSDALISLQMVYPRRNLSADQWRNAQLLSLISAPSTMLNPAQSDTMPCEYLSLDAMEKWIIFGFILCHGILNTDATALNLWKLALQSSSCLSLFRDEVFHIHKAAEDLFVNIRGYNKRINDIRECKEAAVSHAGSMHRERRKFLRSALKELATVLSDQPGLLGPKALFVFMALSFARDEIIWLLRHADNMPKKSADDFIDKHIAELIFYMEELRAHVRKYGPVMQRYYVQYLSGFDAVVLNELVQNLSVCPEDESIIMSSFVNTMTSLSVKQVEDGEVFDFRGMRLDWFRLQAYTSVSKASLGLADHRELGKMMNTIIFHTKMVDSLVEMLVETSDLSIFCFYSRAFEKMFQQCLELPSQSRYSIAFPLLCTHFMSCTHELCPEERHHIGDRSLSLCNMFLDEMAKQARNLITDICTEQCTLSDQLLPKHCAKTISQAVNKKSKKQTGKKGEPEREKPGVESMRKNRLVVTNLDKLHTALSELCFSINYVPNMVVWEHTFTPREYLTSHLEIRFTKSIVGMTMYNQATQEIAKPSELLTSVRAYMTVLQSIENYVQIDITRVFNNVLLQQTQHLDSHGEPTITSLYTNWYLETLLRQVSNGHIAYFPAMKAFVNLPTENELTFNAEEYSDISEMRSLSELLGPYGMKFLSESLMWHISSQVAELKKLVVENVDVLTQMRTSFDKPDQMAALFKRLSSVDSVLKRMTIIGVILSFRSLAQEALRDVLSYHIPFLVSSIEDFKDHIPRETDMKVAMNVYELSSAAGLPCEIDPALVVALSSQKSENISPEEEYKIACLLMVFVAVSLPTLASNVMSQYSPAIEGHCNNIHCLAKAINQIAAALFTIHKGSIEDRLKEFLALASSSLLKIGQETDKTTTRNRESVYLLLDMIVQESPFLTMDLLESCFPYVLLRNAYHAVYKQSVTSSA
UniProt Q8TEM1, sequence (Q8TEM1 whole entry, looked up): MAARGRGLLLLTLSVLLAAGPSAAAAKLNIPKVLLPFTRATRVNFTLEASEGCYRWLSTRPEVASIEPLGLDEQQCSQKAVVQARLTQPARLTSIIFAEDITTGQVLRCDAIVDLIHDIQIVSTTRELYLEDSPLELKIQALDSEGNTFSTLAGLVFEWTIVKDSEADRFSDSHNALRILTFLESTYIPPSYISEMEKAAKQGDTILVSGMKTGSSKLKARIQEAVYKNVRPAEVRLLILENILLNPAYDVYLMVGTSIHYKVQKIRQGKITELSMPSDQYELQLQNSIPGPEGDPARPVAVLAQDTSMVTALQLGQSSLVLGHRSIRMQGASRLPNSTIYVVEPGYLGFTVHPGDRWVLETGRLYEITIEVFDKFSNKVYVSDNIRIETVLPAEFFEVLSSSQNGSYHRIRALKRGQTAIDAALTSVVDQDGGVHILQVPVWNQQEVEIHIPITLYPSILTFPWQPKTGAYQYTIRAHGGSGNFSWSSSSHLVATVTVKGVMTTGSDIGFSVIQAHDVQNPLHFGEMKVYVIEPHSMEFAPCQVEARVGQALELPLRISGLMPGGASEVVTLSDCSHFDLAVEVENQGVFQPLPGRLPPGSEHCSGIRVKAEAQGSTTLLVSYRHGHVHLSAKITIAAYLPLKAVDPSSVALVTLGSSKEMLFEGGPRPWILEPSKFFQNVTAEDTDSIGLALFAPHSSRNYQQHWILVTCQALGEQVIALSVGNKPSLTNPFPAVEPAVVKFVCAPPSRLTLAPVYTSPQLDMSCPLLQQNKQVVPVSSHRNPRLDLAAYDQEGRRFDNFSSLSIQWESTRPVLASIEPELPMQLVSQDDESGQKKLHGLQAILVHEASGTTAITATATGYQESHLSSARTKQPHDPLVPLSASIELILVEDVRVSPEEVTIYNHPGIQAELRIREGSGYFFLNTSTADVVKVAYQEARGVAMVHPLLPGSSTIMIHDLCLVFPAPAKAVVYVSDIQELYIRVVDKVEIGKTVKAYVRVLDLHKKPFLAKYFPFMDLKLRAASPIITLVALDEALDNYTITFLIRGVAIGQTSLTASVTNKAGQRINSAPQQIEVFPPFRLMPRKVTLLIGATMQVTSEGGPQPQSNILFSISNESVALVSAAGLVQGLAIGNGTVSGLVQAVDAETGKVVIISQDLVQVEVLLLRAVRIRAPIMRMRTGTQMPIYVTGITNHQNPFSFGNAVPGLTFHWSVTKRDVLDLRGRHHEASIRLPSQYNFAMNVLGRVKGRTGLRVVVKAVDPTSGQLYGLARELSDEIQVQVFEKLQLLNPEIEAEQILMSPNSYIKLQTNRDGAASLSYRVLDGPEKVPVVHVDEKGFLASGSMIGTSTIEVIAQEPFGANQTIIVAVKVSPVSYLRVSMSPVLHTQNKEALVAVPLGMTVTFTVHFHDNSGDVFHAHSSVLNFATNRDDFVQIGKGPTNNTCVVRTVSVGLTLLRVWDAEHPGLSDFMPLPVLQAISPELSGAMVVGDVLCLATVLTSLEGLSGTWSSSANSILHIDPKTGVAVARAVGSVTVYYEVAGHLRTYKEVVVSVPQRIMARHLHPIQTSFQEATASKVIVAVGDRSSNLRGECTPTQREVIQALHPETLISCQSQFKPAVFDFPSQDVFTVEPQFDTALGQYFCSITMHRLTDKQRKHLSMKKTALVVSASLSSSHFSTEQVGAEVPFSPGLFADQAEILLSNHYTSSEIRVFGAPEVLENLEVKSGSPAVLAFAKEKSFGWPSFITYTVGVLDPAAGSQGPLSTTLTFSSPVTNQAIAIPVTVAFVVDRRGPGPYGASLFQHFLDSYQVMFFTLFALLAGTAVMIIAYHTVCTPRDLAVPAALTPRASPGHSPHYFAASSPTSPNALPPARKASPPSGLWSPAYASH
UniProt Q8NI08, sequence (Q8NI08 whole entry, looked up): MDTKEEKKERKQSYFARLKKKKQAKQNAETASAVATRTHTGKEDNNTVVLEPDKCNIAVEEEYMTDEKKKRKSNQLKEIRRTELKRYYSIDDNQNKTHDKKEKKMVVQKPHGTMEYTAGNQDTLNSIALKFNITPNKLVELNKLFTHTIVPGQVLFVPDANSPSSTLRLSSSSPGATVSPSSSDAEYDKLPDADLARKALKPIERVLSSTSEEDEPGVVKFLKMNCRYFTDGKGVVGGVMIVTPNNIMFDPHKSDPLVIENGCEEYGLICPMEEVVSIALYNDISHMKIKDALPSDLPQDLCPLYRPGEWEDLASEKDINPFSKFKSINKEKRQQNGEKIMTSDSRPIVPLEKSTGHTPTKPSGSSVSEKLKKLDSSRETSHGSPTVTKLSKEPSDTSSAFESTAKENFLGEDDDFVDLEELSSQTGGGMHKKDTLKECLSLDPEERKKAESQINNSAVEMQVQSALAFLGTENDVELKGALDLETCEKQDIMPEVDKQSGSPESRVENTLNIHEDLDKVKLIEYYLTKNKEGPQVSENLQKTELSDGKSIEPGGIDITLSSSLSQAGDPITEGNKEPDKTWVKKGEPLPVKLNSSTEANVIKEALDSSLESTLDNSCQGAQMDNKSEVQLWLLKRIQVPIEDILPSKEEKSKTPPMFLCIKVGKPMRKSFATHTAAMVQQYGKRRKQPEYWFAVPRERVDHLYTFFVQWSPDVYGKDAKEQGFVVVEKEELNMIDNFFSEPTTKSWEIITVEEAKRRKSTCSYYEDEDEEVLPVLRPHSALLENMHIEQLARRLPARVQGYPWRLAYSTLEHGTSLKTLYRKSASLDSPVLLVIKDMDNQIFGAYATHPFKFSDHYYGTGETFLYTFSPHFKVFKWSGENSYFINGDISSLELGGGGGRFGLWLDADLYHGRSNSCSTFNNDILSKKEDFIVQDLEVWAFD
UniProt Q15014, sequence (Q15014 whole entry, looked up): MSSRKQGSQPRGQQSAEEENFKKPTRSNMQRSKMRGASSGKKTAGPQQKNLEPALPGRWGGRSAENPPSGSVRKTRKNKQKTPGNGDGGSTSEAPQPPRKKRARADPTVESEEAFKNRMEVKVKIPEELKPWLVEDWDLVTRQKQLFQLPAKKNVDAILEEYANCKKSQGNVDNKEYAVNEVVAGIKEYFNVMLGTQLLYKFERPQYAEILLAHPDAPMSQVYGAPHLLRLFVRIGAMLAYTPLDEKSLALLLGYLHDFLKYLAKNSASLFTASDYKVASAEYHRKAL

For MRPS12 (UniProt O15235), the log2 fold change is 0.018 in [1]; 0.074 with filanesib; 0.039 with zotarolimus; -0.162 in the assay with idasanutlin; -0.03 with alisertib; -0.088 in [2]. Further, the log2 fold change with gefitinib was -0.078; in assay [3] it was -0.062; with lapatinib, 0.082; in the assay with pictilisib it was -0.177.
With NOP2 isoform 4 (UniProt P46087), the log2 fold change in [1] is -0.053; with filanesib it was 0.651; in the assay with zotarolimus, 0.118; with idasanutlin it was 0.419; with alisertib, -0.065; in [2], 0.375. Moreover, the log2 fold change is -0.065 with gefitinib, -0.118 in [3], 0.456 with lapatinib and -0.039 in the assay with pictilisib.
As to NCOA7 (UniProt Q8NI08), the log2 fold change was -0.043 in assay [1]; -0.046 in the assay with filanesib; 0.035 in the assay with zotarolimus; -0.034 in the assay with idasanutlin; -0.034 with alisertib; 0.043 in assay [2]. The log2 fold change was -0.014 in the assay with gefitinib, 0.014 in assay [3], 0.01 in the assay with lapatinib and -0.045 with pictilisib.
Consider PACS1 (UniProt Q6VY07), for which the log2 fold change in assay [1] was 0.105; in the assay with filanesib it was 0.047; with zotarolimus, 0.008; with idasanutlin, -0.005; in the assay with alisertib, 0.006; in assay [2] it was 0.054. The log2 fold change is 0.043 with gefitinib, 0.002 in assay [3], 0.013 with lapatinib and 0.021 in the assay with pictilisib.
As for OXA1L (UniProt Q15070), the log2 fold change in assay [1] was -0.023; in the assay with filanesib, -0.123; in the assay with zotarolimus, 0.009; with idasanutlin it was -0.029; in the assay with alisertib it was 0.003; in assay [2] it was -0.186. The log2 fold change with gefitinib is -0.004; in [3], 0.053; in the assay with lapatinib it was 0.013; with pictilisib, 0.058.
As for NAP1L1 (UniProt P55209), the log2 fold change was -0.001 in assay [1]; 0.08 with filanesib; 0.078 with zotarolimus; 0.053 with idasanutlin; -0.043 with alisertib; 0.078 in assay [2]. The log2 fold change was -0.002 with gefitinib, -0.041 in assay [3], -0.005 with lapatinib and 0.107 in the assay with pictilisib.
As to NCKAP1 isoform 2 (UniProt Q9Y2A7), the log2 fold change in assay [1] was 0.019; with filanesib, -0.042; with zotarolimus, 0.025; with idasanutlin, -0.035; in the assay with alisertib, 0.067; in [2], 0.008. Further, the log2 fold change is -0.009 with gefitinib, -0.038 in assay [3], 0.016 with lapatinib and -0.049 with pictilisib.
On to PAK1 isoform 2 (UniProt Q13153), for which the log2 fold change in assay [1] was 0.178; with filanesib, 0.04; with zotarolimus, 0.003; in the assay with idasanutlin, -0.155; in the assay with alisertib, 0.086; in assay [2] it was -0.007. In addition, the log2 fold change in the assay with gefitinib is -0.025; in assay [3], -0.098; with lapatinib it was -0.015; in the assay with pictilisib, 0.183.
Consider NQO1 (UniProt P15559), for which the log2 fold change was 0.062 in [1]; -0.053 with filanesib; 0.069 in the assay with zotarolimus; -0.085 in the assay with idasanutlin; -0.094 with alisertib; 0.011 in assay [2]. Besides, the log2 fold change in the assay with gefitinib is -0.006; in [3], 0.001; with lapatinib, -0.017; in the assay with pictilisib, -0.006.
Consider MYL12B (UniProt O14950), for which the log2 fold change in assay [1] was -0.008; with filanesib, -0.052; in the assay with zotarolimus it was 0.111; in the assay with idasanutlin it was -0.064; with alisertib, -0.06; in assay [2], 0.022. The log2 fold change was -0.001 in the assay with gefitinib, -0.018 in assay [3], 0.047 in the assay with lapatinib and -0.015 in the assay with pictilisib.
As for NTMT1 (UniProt Q9BV86), the log2 fold change in assay [1] was -0.455 (active); in the assay with filanesib, -0.055; with zotarolimus, 0.091; with idasanutlin, -0.121; with alisertib it was -0.043; in [2], 0.085. For the same target, the log2 fold change in the assay with gefitinib is 0.062; in assay [3], -0.027; in the assay with lapatinib, -0.001; in the assay with pictilisib, 0.092.
For MKNK1 (UniProt Q9BUB5), the log2 fold change is 0.021 in [1]; -0.108 with filanesib; -0.022 in the assay with zotarolimus; -0.075 with idasanutlin; 0.008 in the assay with alisertib; -0.021 in assay [2]. In addition, the log2 fold change with gefitinib was 0.525 (active); in assay [3], -0.073; with lapatinib, 0.015; in the assay with pictilisib, -0.058.
In the case of MORF4L2 (UniProt Q15014), the log2 fold change in assay [1] is -0.149; in the assay with filanesib it was 0.146; with zotarolimus, -0.044; with idasanutlin it was 0.045; with alisertib it was -0.066; in [2], -0.085. The log2 fold change in the assay with gefitinib was -0.048; in assay [3] it was -0.074; with lapatinib it was 0.03; with pictilisib, -0.063.
With NUP210 (UniProt Q8TEM1), the log2 fold change in [1] is -0.099; in the assay with filanesib, -0.08; with zotarolimus it was 0.002; with idasanutlin it was 0.019; with alisertib it was -0.045; in [2], -0.319 (active). For the same target, the log2 fold change in the assay with gefitinib was -0.053; in [3], 0.045; in the assay with lapatinib it was -0.089; with pictilisib, -0.114.
